Sampled rows, rich in hits. Any-hit rate of the full collection: about 4%.
EBV LMP1 NFkB – Epstein-Barr LMP1 NF-kappaB reporter inhibition; LMP1-induced NF-kappaB luciferase reporter cells, luminescence; inhibition, % at 12.5 µM; actives 0.69% (n = 350,000); in the data active = inhibition above about 41%;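 note: 0% = neutral control wells and 100% = reference inhibitor control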
TWEAK-Fn14 inh – blocks TWEAK-Fn14 interaction in a reporter cell assay; TWEAK-stimulated Fn14 reporter cells, luciferase luminescence, 8 h; inhibition, % at 10 µM; actives 2% (n = 360,000); in the data active = inhibition above about 50%
TROY NFkB inh – TROY signaling inhibition. Q293 LMP1-TROYcd NF-kB luciferase reporter, 4 h. inhibition, % at 10 µM. actives 0.98% (n = 360,000);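 active = compounds whose plate-normalised and pattern-corrected inhibition of the luciferase reporter signal at the single screening dose is 50% or more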
HIF-2a inh – inhibitors of HIF-2a; 786-0 RCC cells HIF-2a reporter, luciferase luminescence, overnight; actives 0.72% (n = 360,000); AID 624352; inhibition, % at 18.8 µM;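 active = inhibition of the luminescence signal of 40% or more relative to plate controls, in a single-dose primary screen at 18.75 µM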
Peg3 prom inh-1 – Peg3 promoter activity inhibition; HeLa PEG-Prom luciferase reporter, luminescence, overnight; inhibition, % at 20 µM; actives 1.7% (n = 360,000); AID 588405;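 active = inhibition of at least 50% at 20 µM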
TRPM1 prom inh – MITF TRPM1 promoter inhibition in SK-MEL-5 cells; SK-MEL-5 TRPM1 promoter luciferase, 24 h; inhibition, % at 12.5 µM; actives 0.83% (n = 330,000); AID 488899;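 active = mean inhibition across replicates of 60% or more, whatever share of single replicates reaches that level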
Peg3 prom inh-2 – confirmation of Peg3 promoter inhibitors. shares compounds with Peg3 prom inh-1. actives 84% (n = 1,300). inhibition, % at 20 µM. AID 602417. HeLa PEG-Prom luciferase reporter, luminescence, overnight;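 active = at 20 µM dose, 40% or more inhibition averaged across four replicates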
Active calls of the source: *; · = not tested or not shown.

SMILES	EBV LMP1 NFkB	TWEAK-Fn14 inh	TROY NFkB inh	HIF-2a inh	Peg3 prom inh-1	TRPM1 prom inh	Peg3 prom inh-2
CC1CC(C)CN(S(=O)(=O)c2ccc3c(c2)CCN3C(=O)C2CC2)C1 (stereo not drawn)	5	0	9	9	7	12	·
CN1CCN(C(=O)CCN2C(=O)/C(=C\c3ccc(Cl)cc3)SC2=S)CC1	-3	1	-17	7	48	-4	·
CCOc1cc(CNCCCN2CCOCC2)ccc1OCC(=O)Nc1cccc2ccccc12	-9	-11	6	3	50*	19	64*
CCOC(=O)c1cccc(Nc2nc(-c3cccnc3)nc3ccccc23)c1	12	69*	37	-8	63*	20	90*
COc1ccccc1CN(C)C(=O)c1cc(-c2cccs2)nc2ccccc12	3	74*	30	9	69*	6	81*
c1ccc(CN=C(NCc2ccccc2)NCc2ccccc2)cc1	-5	36	16	10	90*	16	88*
O=C(NC1CCCCC1)Sc1ccc(Cl)cc1	-11	-33	-23	16	66*	27	66*
O=C(c1cccc(Cl)c1)N1CCCC(C(=O)N2CCN(c3ccccc3)CC2)C1 (stereo not drawn)	-3	2	-8	8	16	4	·
c1ccc(Nc2ncnc3sccc23)cc1	-1	-6	-20	-42	-25	-11	·
COc1ccc(-c2oc3ccc(-c4cc(OC)c(OC)c(OC)c4)cc3c2C#Cc2ccccn2)cc1	6	0	2	7	54*	6	51*
COc1ccccc1N1CCN(C(=S)Nc2ccccc2)CC1	3	-7	19	-9	-13	-24	·
Nc1ccc(-c2nc3ccc(C(=O)O)cc3s2)cc1	78*	97*	21	88*	101*	115*	94*
CC(C)(C)OC(=O)NCc1ccc(CNC(=O)c2nc[nH]c2C(=O)NCc2ccc(CNC(=O)OC(C)(C)C)cc2)cc1	19	48	18	14	26	29	·
CC(=O)c1ccc(NC(=O)c2ccc3c(=O)n4c(nc3c2)CCCCC4)cc1	-6	14	4	-13	16	1	·
O=C(NCCCCc1ccccc1)c1cccc(NC(=O)C2CCCCC2)c1	5	-30	6	-18	-5	-9	·
Cc1nc(N)nc(N(C)c2ccccc2)c1Br	-8	11	6	-4	9	4	·
CCN1CC(CN(C)Cc2nc(-c3ccc(OC)c4ccccc34)oc2C)CC1=O (stereo not drawn)	-6	5	-8	20	9	9	·
NC(=S)N/N=C/c1ccc2ccccc2c1	-19	-33	-51	-147	-22	4	·
COc1cccc2c1C(=N)c1c(O)c3c(c(O)c1C2=O)CC(O)(C(C)=O)CC3OC1CC(N)C(O)C(C)O1 (stereo not drawn)	53*	-139	-43	21	98*	92*	96*
COc1ccc(CNCCC(c2ccccc2)c2ccc(OC(C)C)cc2)cc1OC (stereo not drawn)	-21	7	3	20	101*	74*	97*
CCCCNC(=S)N(C)/N=C/c1c(C)[nH]c2ccccc12	10	-3	9	15	5	13	·
Cc1ccc(S(=O)(=O)/N=C2\C=C(NS(=O)(=O)c3ccccc3)C(=O)c3ccccc32)cc1	-15	6	-27	-49	-41	29	·
Cc1cc(C)c(S(=O)(=O)/N=C2\C=C(NS(=O)(=O)c3ccccc3)C(=O)c3ccccc32)c(C)c1	0	-1	18	8	10	25	·
O=C(Nc1ccccc1N1CCOCC1)c1cc(-c2ccncc2)nc2ccccc12	-15	15	23	1	63*	8	57*
Oc1[nH]c2ccc(Br)cc2c1N=NC(=S)Nc1ccc(F)cc1	13	63*	-3	22	65*	27	67*
CCCc1nnc(NS(=O)(=O)c2ccc(C)cc2)o1	3	3	4	2	5	-14	·
COc1cc(/C=C/C(=O)CC(=O)/C=C/c2ccc(O)c(OC)c2)ccc1O	-24	29	5	17	64*	9	31
